Targets with a hit are over-represented here; the source holds about 7,900 in all. About 0.6% of all pairs of compound and target were hits.

Sequence of UniProt P60520 (P60520 whole entry, looked up): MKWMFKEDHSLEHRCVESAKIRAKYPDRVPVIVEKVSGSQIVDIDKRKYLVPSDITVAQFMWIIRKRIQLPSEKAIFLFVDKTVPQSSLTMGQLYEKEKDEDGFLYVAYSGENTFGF
Sequence of UniProt P0CL80 (P0CL80 whole entry, looked up): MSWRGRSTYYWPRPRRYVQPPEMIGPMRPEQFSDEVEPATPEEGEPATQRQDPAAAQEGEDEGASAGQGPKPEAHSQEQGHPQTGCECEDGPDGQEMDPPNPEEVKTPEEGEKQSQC
Sequence of UniProt P63218 (P63218 whole entry, looked up): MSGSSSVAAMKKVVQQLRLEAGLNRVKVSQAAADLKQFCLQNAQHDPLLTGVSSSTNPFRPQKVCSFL
Sequence of UniProt Q9ULT8 (Q9ULT8 whole entry, looked up): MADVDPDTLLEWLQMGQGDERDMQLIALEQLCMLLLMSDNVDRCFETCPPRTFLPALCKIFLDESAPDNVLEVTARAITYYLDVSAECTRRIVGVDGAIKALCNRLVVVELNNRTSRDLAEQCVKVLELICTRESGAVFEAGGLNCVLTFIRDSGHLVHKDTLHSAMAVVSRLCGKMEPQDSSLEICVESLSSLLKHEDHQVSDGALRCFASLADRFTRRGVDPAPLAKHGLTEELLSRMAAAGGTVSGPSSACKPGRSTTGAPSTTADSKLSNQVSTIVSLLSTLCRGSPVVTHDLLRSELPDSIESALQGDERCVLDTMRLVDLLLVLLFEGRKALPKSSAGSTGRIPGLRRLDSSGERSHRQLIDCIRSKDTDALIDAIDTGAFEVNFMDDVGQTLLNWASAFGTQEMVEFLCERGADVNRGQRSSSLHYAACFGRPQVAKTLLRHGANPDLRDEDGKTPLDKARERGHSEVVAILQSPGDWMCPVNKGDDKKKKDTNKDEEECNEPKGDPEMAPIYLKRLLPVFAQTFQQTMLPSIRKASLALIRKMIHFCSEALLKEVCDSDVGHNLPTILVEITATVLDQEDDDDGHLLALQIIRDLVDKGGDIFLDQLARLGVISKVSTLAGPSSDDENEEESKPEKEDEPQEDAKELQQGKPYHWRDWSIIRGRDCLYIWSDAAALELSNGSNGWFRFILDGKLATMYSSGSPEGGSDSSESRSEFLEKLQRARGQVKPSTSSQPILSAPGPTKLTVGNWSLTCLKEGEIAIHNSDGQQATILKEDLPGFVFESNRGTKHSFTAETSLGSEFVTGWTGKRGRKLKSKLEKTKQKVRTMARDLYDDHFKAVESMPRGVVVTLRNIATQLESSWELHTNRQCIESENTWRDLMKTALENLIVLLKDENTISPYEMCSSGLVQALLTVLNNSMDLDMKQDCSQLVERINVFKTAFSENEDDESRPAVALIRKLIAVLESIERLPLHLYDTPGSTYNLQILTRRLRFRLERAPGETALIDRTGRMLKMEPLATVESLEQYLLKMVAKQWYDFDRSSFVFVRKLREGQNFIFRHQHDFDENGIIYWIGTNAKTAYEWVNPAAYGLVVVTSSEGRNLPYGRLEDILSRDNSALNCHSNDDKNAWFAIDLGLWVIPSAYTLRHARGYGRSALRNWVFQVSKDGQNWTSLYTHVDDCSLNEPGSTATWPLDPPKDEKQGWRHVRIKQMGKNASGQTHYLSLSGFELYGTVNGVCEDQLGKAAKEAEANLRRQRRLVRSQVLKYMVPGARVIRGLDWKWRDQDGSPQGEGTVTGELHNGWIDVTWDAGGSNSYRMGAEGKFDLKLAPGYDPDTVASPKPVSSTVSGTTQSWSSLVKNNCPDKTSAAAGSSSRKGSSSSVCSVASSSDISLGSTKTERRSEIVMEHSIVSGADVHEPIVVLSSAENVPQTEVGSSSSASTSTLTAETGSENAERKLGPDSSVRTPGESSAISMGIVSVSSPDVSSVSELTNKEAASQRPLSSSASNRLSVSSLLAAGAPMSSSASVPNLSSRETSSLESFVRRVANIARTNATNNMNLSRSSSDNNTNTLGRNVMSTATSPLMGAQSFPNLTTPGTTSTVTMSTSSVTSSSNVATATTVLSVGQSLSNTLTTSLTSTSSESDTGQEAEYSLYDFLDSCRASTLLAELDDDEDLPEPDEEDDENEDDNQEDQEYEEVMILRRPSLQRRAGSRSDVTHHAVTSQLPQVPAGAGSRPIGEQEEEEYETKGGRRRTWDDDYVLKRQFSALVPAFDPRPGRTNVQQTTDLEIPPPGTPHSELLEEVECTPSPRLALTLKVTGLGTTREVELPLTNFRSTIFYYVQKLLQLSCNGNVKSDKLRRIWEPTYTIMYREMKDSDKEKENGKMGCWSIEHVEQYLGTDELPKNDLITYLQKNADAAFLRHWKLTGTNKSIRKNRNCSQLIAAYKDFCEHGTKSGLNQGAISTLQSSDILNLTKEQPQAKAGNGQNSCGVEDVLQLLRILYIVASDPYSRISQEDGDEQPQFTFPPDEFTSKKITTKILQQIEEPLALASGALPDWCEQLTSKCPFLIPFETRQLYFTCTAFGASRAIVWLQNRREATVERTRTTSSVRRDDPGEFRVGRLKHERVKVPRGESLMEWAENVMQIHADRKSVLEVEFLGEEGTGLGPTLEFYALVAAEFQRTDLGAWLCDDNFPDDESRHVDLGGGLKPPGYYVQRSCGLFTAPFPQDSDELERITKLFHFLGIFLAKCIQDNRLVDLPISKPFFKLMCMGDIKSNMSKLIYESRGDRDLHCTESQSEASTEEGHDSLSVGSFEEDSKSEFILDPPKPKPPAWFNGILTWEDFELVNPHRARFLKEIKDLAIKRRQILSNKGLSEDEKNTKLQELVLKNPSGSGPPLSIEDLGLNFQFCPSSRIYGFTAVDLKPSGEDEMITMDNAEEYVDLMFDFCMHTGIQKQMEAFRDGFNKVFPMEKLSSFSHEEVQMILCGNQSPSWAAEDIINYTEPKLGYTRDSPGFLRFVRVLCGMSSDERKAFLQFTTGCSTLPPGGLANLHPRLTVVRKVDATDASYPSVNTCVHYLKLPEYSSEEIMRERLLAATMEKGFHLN
Sequence of UniProt Q9P2H3 (Q9P2H3 whole entry, looked up): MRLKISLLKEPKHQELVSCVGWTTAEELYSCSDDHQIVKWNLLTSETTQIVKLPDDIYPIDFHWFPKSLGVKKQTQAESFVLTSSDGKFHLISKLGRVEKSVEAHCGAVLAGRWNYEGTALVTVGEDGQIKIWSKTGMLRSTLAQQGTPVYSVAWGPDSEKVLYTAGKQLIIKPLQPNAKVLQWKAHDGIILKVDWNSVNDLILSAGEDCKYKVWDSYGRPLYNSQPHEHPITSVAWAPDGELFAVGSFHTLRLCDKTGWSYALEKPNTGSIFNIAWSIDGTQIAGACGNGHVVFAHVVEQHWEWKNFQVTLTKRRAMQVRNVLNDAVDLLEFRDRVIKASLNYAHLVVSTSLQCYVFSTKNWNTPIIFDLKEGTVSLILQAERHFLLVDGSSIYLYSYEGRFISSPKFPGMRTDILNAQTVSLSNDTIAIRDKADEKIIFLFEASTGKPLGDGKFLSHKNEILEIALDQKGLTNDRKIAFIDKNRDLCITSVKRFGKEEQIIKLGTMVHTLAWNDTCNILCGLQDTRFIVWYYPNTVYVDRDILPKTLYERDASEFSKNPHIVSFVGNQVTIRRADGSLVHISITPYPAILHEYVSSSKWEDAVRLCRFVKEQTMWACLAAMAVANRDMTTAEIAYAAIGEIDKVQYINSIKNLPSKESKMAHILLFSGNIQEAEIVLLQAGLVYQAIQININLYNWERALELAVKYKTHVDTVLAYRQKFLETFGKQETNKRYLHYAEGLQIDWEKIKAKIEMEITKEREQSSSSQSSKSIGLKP
Sequence of UniProt P52655 (P52655 whole entry, looked up): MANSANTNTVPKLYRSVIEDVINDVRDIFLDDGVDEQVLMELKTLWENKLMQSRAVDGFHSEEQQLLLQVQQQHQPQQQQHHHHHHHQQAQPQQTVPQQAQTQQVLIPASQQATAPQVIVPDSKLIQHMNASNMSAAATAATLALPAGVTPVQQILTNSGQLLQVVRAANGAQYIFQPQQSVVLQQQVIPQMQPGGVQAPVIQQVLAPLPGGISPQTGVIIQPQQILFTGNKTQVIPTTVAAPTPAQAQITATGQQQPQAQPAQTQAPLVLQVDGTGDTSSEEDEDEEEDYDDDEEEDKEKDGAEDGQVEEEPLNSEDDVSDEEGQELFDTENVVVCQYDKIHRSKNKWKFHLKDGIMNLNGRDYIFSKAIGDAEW
Sequence of UniProt Q6P3S6 (Q6P3S6 whole entry, looked up): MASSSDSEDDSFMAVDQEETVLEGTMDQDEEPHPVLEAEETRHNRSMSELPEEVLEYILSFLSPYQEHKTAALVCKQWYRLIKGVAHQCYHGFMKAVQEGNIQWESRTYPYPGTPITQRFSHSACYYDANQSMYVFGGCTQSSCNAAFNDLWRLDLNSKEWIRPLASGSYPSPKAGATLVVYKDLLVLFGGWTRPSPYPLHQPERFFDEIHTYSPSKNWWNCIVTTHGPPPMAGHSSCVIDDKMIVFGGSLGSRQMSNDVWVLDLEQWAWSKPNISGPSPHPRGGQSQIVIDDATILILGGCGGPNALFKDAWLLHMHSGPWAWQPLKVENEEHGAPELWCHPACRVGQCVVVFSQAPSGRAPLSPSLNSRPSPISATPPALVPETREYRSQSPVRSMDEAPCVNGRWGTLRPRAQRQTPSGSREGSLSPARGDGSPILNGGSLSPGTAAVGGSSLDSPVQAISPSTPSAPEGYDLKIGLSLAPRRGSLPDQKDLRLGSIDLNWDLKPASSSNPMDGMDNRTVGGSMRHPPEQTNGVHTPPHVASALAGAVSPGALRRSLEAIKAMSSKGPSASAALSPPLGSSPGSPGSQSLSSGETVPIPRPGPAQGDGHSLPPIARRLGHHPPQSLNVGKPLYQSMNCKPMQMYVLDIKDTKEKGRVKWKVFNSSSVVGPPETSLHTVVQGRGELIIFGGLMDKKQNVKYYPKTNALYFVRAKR
Sequence of UniProt P09211 (P09211 whole entry, looked up): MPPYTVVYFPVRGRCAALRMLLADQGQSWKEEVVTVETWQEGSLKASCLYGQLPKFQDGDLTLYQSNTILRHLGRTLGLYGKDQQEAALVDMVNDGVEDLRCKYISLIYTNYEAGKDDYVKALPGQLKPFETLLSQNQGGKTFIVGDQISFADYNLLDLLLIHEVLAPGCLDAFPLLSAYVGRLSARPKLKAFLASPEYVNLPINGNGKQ

Compound in one assay: CCN(CC)Cc1ccc2cc(COC(=O)Nc3ccc(C(=O)NO)cc3)ccc2c1 [givinostat]
Description: log2 fold change, soluble protein after heating vs DMSO (PISA); higher = thermal stabilisation; K562 cells, 10 uM, 30 min; active = over 0.2 and 3.5 SD of the protein, either way, in both replicates (recomputed). In short, it runs like this: (§1)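 K562 cells (2×10^6 cells/mL) were treated with 10 μM compound for 30 min, and aliquots were heated for 3 min over 48°C-58°C. Pooled aliquots were extracted in PBS with 0.5% NP-40 at 4°C, and the supernatant after 21,000xg for 90 min was measured by TMTpro 16plex LC-MS/MS with channel sums equalised. Reported thermal stability, relative to control samples and from duplicates, is a log2 fold change.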
In the case of GIGYF2 (UniProt Q6Y7W6), the log2 fold change is 0.092 (inactive).

On to HSPA8 (UniProt P11142), for which the log2 fold change was -0.02 (inactive).

Consider FNTA (UniProt P49354), for which the log2 fold change is -0.052 (inactive).

As for HOMER1 (UniProt Q86YM7), the log2 fold change was 0.007 (inactive).

Turning to GTF2A1 (UniProt P52655), the log2 fold change is -0.01 (inactive).

As to GNG5 (UniProt P63218), the log2 fold change is -0.063 (inactive).

For FYB1 isoform 3 (UniProt O15117), the log2 fold change was 0.066 (inactive).

For GDPD1 (UniProt Q8N9F7), the log2 fold change was -0.046 (inactive).

As for FNTB (UniProt P49356), the log2 fold change was -0.083 (inactive).

For HECTD1 (UniProt Q9ULT8), the log2 fold change is 0.038 (inactive).

For GGA2 (UniProt Q9UJY4), the log2 fold change was -0.03 (inactive).

Regarding GCDH (UniProt Q92947), the log2 fold change is 0.004 (inactive).

As for GABARAPL2 (UniProt P60520), the log2 fold change was 0.03 (inactive).

Consider GNB2 (UniProt P62879), for which the log2 fold change is -0.019 (inactive).

FBXO3 (UniProt Q9UK99): the log2 fold change is 0.049 (inactive).

Consider FKBP7 (UniProt Q9Y680), for which the log2 fold change was 0.002 (inactive).

On to GALNT4 (UniProt Q8N4A0), for which the log2 fold change was 0.005 (inactive).

Consider HMOX2 (UniProt P30519), for which the log2 fold change was 0.015 (inactive).

Consider ICAM1 (UniProt P05362), for which the log2 fold change is -0.014 (inactive).

Take GDI1 (UniProt P31150): the log2 fold change was -0.032 (inactive).

For FANCD2 isoform 1 (UniProt Q9BXW9), the log2 fold change is 0.017 (inactive).

As to GBF1 (UniProt Q92538), the log2 fold change was 0.07 (inactive).

In the case of GAGE12F (UniProt P0CL80), the log2 fold change was -0.076 (inactive).

Regarding IFT80 isoform 3 (UniProt Q9P2H3), the log2 fold change is -0.104 (inactive).

FBXO42 (UniProt Q6P3S6): the log2 fold change is 0.09 (inactive).

Turning to HMGN2 (UniProt P05204), the log2 fold change was -0.019 (inactive).

HADHA (UniProt P40939): the log2 fold change is 0.044 (inactive).

In the case of HEATR5B (UniProt Q9P2D3), the log2 fold change was 0.07 (inactive).

For GLIPR2 (UniProt Q9H4G4), the log2 fold change was 0.009 (inactive).

Take GNS (UniProt P15586): the log2 fold change is 0.011 (inactive).

Turning to HIP1R (UniProt O75146), the log2 fold change is 0.059 (inactive).

Regarding HADHB (UniProt P55084), the log2 fold change was 0.064 (inactive).

As for GSTP1 (UniProt P09211), the log2 fold change is -0.019 (inactive).

In the case of FECH isoform 2 (UniProt P22830), the log2 fold change was -0.238 (inactive).

Consider GTF2H3 (UniProt Q13889), for which the log2 fold change was 0.068 (inactive).

Compound in another assay: CCN(CCCOc1ccc2c(Nc3cc(CC(=O)Nc4cccc(F)c4)[nH]n3)ncnc2c1)CCOP(=O)(O)O [barasertib]
The description is as above. Put shortly: as §1
In the case of GIGYF2 (UniProt Q6Y7W6), the log2 fold change is 0.093 (inactive).

Turning to HSPA8 (UniProt P11142), the log2 fold change is -0.005 (inactive).

Consider FNTA (UniProt P49354), for which the log2 fold change is 0.007 (inactive).

As for HOMER1 (UniProt Q86YM7), the log2 fold change was 0.036 (inactive).

As for GTF2A1 (UniProt P52655), the log2 fold change is 0.021 (inactive).

For the target GNG5 (UniProt P63218), the log2 fold change was -0.064 (inactive).

FYB1 isoform 3 (UniProt O15117): the log2 fold change is 0.052 (inactive).

On to GDPD1 (UniProt Q8N9F7), for which the log2 fold change was 0.001 (inactive).

Regarding FNTB (UniProt P49356), the log2 fold change is -0.034 (inactive).

HECTD1 (UniProt Q9ULT8): the log2 fold change was 0.048 (inactive).

Take GGA2 (UniProt Q9UJY4): the log2 fold change is 0.051 (inactive).

Turning to GCDH (UniProt Q92947), the log2 fold change was 0.005 (inactive).

As for GABARAPL2 (UniProt P60520), the log2 fold change is 0.007 (inactive).

Turning to GNB2 (UniProt P62879), the log2 fold change is -0.042 (inactive).

As for FBXO3 (UniProt Q9UK99), the log2 fold change is -0.043 (inactive).

For FKBP7 (UniProt Q9Y680), the log2 fold change was 0.044 (inactive).

For GALNT4 (UniProt Q8N4A0), the log2 fold change is 0.011 (inactive).

Regarding HMOX2 (UniProt P30519), the log2 fold change was 0.042 (inactive).

Take ICAM1 (UniProt P05362): the log2 fold change was -0.021 (inactive).

Consider GDI1 (UniProt P31150), for which the log2 fold change is 0.012 (inactive).

With FANCD2 isoform 1 (UniProt Q9BXW9), the log2 fold change was 0.043 (inactive).

Consider GBF1 (UniProt Q92538), for which the log2 fold change is 0.028 (inactive).

Take GAGE12F (UniProt P0CL80): the log2 fold change is 0.01 (inactive).

For the target IFT80 isoform 3 (UniProt Q9P2H3), the log2 fold change is -0.004 (inactive).

For the target FBXO42 (UniProt Q6P3S6), the log2 fold change is 0.015 (inactive).

As to HMGN2 (UniProt P05204), the log2 fold change was 0.047 (inactive).

As for HADHA (UniProt P40939), the log2 fold change is -0.013 (inactive).

Take HEATR5B (UniProt Q9P2D3): the log2 fold change is 0 (inactive).

Regarding GLIPR2 (UniProt Q9H4G4), the log2 fold change was 0 (inactive).

Consider GNS (UniProt P15586), for which the log2 fold change was -0.004 (inactive).

Take HIP1R (UniProt O75146): the log2 fold change was 0.041 (inactive).

As for HADHB (UniProt P55084), the log2 fold change was 0 (inactive).

With GSTP1 (UniProt P09211), the log2 fold change was 0.023 (inactive).

As for FECH isoform 2 (UniProt P22830), the log2 fold change is -0.049 (inactive).

Consider GTF2H3 (UniProt Q13889), for which the log2 fold change was -0.042 (inactive).

The record behind these values is the supplement of paper PMC10849652.
